Test results published in publication PMC4336329 (PLoS ONE, 2015).
The whole screen tested about 310,000 compounds, of which about 14,000 (4.5%) showed an effect of 50% or more. Effects have a minus sign here. For the sample, strong results were picked, then their nearest neighbours and some compounds at random.

Each molecule was assayed against human ether-à-go-go-related gene (hERG) potassium channel (human, UniProt Q12809) (assay: primary screen, population patch clamp on CHO cells stably expressing hERG; higher = less effect of the substance).
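Also: peak tail current of the secondary pulse compared with the same well before compound.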

human ether-à-go-go-related gene (hERG) potassium channel, sequence (Q12809 whole entry, looked up): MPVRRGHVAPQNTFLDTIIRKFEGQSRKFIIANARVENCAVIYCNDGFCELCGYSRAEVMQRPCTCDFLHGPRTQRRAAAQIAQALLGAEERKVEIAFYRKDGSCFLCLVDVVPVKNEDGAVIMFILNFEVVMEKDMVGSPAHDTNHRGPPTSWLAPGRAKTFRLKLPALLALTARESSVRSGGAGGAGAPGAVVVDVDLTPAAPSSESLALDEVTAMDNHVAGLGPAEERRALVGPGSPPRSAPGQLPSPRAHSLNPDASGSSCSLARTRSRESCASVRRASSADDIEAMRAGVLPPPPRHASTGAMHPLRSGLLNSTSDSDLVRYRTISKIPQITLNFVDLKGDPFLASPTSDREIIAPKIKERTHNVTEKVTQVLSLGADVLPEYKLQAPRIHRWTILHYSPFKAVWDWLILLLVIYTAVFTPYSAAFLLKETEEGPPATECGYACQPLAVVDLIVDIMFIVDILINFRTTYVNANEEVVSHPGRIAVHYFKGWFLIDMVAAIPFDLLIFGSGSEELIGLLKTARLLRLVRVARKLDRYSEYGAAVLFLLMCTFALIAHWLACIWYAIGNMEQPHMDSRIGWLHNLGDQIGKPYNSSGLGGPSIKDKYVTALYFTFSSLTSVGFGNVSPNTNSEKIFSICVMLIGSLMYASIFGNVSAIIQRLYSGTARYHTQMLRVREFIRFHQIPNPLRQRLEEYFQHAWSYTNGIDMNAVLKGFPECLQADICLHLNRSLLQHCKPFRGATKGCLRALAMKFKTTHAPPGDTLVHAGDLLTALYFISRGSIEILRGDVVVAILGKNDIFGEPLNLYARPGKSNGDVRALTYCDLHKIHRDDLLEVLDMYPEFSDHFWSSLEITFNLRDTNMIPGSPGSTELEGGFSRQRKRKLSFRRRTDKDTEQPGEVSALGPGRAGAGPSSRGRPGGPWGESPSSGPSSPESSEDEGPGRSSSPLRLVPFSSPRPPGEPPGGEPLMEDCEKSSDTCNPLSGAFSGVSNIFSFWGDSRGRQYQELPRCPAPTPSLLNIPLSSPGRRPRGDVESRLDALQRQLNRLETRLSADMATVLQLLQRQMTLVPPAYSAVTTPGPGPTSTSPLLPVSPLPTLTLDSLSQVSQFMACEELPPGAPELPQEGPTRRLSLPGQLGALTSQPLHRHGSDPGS

| SMILES | hERG current change (%, negative = inhibition) at 10uM [%] |
| --- | --- |
| CC1(C)Cc2ccccc2-c2nnc(SCC(=O)N3CCN(c4ccccc4)CC3)n21 | -73.7 |
| CC1CC(=S)Nc2ccccc2S1 (stereo not shown) | 11.1 |
| CCCCn1nnnc1NCc1cccnc1 | 8.93 |
| COc1cc2c(cc1OC)C(C(=O)N1CCN(c3ccccc3)CC1)C(c1cccs1)N(C)C2=O (stereo not shown) | -68.1 |
| O=C(NCCN1C(=O)S/C(=C\c2ccc(OC(F)F)cc2)C1=O)c1cnccn1 | -57.1 |
| CC[n+]1c(C)n(-c2ccccc2)c2ccc(NC(C)=O)cc21.[I-] | 11 |
| COc1ccc(C)cc1NC(=O)CSc1nnc(-c2ccco2)n1Cc1ccco1 | -12.8 |
| Cc1c(Cl)c([N+](=O)[O-])nn1CC(=O)N1CCc2ccccc2C1 | 1.08 |
| CCOC(=O)c1cn(CC)c2cc(F)c(F)cc2c1=O | 3.48 |
| CCC(=O)c1ccc(OCC(O)CNCCc2ccc(Cl)cc2)cc1 (stereo not shown) | -72.1 |
| Cc1cc(C)c2nc(-c3ccccn3)cc(C(=O)Nc3ccc(S(=O)(=O)Nc4onc(C)c4C)cc3)c2c1 | -2.33 |
| Cc1ccc(NC(=O)c2c(-c3ccccc3Cl)noc2C)nc1 | 1.56 |
| COc1ccc(CNC(=O)C[C@H]2C(=O)N(Cc3ccc(OC)cc3)C[C@@H]2Cc2ccccc2)cc1 | -45.9 |
| CN1CCN(C(=O)C2CCN(c3ncnc4c3nc3n4CCCCC3)CC2)CC1 | 17.7 |
| Cn1nc(-c2ccccc2)c(C(=O)Nc2ccc(Cl)cc2)c1Cl | -12.7 |
| C=CCN(CC=C)C(=O)C(=O)c1cc(C)n(-c2ccc([N+](=O)[O-])cc2)c1C | -63.4 |
| CCOCCOC(=O)c1ccc(-n2cnc(C)n2)nc1 | 16.3 |
| Cc1c(Cl)ccc2c(C(=O)O)cc(-c3ccccc3)nc12 | -1.96 |
| COc1ccccc1Oc1ccc(S(=O)(=O)N2CCCCC2)cc1NC(=O)CCNC(C)=O | -55.1 |
| CN1CCN(Cc2nc(-c3cccs3)no2)CC1c1ccccc1 (stereo not shown) | -8.45 |
| CN(C)CCCN(C(=O)c1ccco1)c1nc2ccc(F)cc2s1.Cl | -70.5 |
| COc1ccc(C(=O)Nc2sc3c(c2C(=O)O)CC(C)(C)OC3)cc1 | -2.18 |

| SMILES | hERG current change (%, negative = inhibition) at 10uM [%] |
| --- | --- |
| COc1ccc(C(=O)C2CCCN(C(=O)c3cccs3)C2)cc1F (stereo not shown) | -8.95 |
| CC(=O)Nc1ccccc1OC(=O)N(C)C | 2.41 |
| CC(C)c1csc(CN2CCN(Cc3ccc(F)cc3)C(CCO)C2)n1 (stereo not shown) | -35.3 |
| O=C(O)c1ccc(-c2sc(Nc3ccccc3)n[n+]2-c2ccc(F)cc2)cc1.[Cl-] | 2.83 |
| O=C(COc1ccc(Br)cc1Cl)N1CCN(c2ncccn2)CC1 | -49.7 |
| COc1ccc(N2CCc3c(C)nc(SC)nc32)cc1 | 3.4 |
| O=C(O)CCCn1cc(NC(=O)COc2ccc(F)cc2)cn1 | 16.5 |
| CCOc1c(CNCCCSc2nc(C)cc(C)n2)cccc1OC.Cl | -11.1 |
| O=C(CCCC(=O)c1ccc(F)cc1)c1ccc(F)cc1 | -25.8 |
| CCn1c(SCC(=O)Nc2cc(C)nn2-c2ccccc2)nnc1-c1cccs1 | -12.9 |
| COc1ccccc1CCNC(=O)CCn1c(=O)c2cccn2c2ccc(F)cc21 | 5.9 |
| O=c1c2ccccc2c2ccccc2c(=O)n1Cc1ccco1 | 3.47 |
| Cc1ccc(C2=NN(CC(=O)NCc3ccccn3)C(=O)CC2)cc1 | -11.6 |
| COc1ccc([N+](=O)[O-])cc1NC(=O)Cn1ccc(C(F)(F)F)n1 | 13.3 |
| COC(=O)C1=C(Nc2ccc(OC)cc2)C=C(C)C(C(=O)OC)C1c1ccc(C)cc1 (stereo not shown) | 18.9 |
| O=C(COc1ccc(Cl)cc1)NCCSCc1cccc(Cl)c1 | -13.5 |
| O=C(NCc1n[nH]c(=O)c2ccccc12)C1CC(=O)N(c2ccc(Cl)cc2)C1 (stereo not shown) | -70.7 |
| O=C(c1ccc(Cl)c(S(=O)(=O)N2CCCCC2)c1)N1CCN(Cc2ccccc2)CC1 | -59.1 |
| CCN(CC)CCN=C(C)c1c(O)n(-c2ccccc2OC)c(=O)[nH]c1=O | 4.71 |
| CCOc1ccc(N2C(=O)C3C(c4ccc(O)cc4)NC(CCSC)(C(=O)OC)C3C2=O)cc1 (stereo not shown) | -12.3 |
| O=C(CN1CCN(S(=O)(=O)N2CCCCC2)CC1)Nc1ccc(Cl)c(Cl)c1 | -28.2 |
| O=C(CSc1nnc(CNc2ccccc2)o1)N1CCN(C(=O)c2ccco2)CC1 | -17.3 |

| SMILES | hERG current change (%, negative = inhibition) at 10uM [%] |
| --- | --- |
| Cc1cccc(NC(=O)CSc2ccc3nnc(-c4cccnc4)n3n2)c1 | -30.1 |
| Cc1sc2c(c1C)C(O)=C(C(=O)Nc1ccccc1)S(=O)(=O)N2C | 4.91 |
| COc1ccc(C(=O)Nc2ccccc2C(=O)N2CCOCC2)cc1Br | -17.3 |
| Cc1cc(C)c2c(=O)[nH]n(C3CCCCCC3)c2n1 | 23.5 |
| COc1ccc(/C=C/C=C2\NC(=S)NC2=O)cc1 | 22.1 |
| COc1ccc(Cn2nnnc2C(c2ccc(C)cc2)N2CCN(C3CCCC3)CC2)cc1.Cl (stereo not shown) | -63.8 |
| COCCCNC(=O)CS(=O)(=O)Cc1nc(-c2cccc(OC)c2)oc1C | 7.73 |
| O=C(c1cccc(Br)c1)N1CCN(c2cnn(-c3ccccc3)c(=O)c2Cl)CC1 | -47.4 |
| O=C(NCCN1CCN(C(=O)c2ccc([N+](=O)[O-])cc2)CC1)C(=O)Nc1ccc(F)cc1 | -76.8 |
| CC1CCN(C(=O)CNC(=O)CNC(=O)Cc2ccccc2)CC1 | 4.9 |
| O=C(COc1cccc2c1CCN(Cc1ccccc1)C2=O)N1CCCCC1 | -15 |
| CCOc1ccc(NC(=S)N2CCC(C(O)(c3ccccc3)c3ccccc3)CC2)cc1 | -13 |
| C/C=C(\C)C(=O)NCCN1C2=NC[C@H](C(C)C)N2C[C@@H]1Cc1ccc(OC)cc1 | -86.6 |
| C/C(Cn1cnc([N+](=O)[O-])n1)=N/NC(=O)COc1c(Cl)cc(Cl)cc1Cl | -31.4 |
| Cc1cccc(NC(=O)c2sc3nc4c(c(-c5ccco5)c3c2N)CCC4)c1 | -3.19 |
| COc1ccc(N(C)S(=O)(=O)c2cccc(C(=O)NCC(c3ccco3)N3CCCC3)c2)cc1 (stereo not shown) | -33.9 |
| O=C(c1cc(COc2ccc(F)cc2Cl)on1)N1CCCCCC1 | -3.89 |
| COc1ccc(-c2c[n+]3c(n2-c2ccccc2)CCCCC3)cc1.[Br-] | -18.6 |
| CCCN(CCC)S(=O)(=O)c1ccc(NC(=O)C2CCCO2)cc1 (stereo not shown) | -64.4 |
| O=C(CCC(=O)N1CCOc2ccc(Cl)cc21)NCCCN1CCC(Cc2ccccc2)CC1 | -75 |
| CC1(C)CCC(=O)N2CC[C@H]3C[C@H](OC(=O)Nc4ccc5c(c4)OCO5)C[C@@H]1[C@H]32 | -0.41 |
| CC(C)CC(=O)Nc1ccccc1Oc1ccccc1 | -2.96 |

| SMILES | hERG current change (%, negative = inhibition) at 10uM [%] |
| --- | --- |
| O=C(CN1C(=O)NC(Cc2ccccc2)C1=O)Nc1ccc(OC(F)F)cc1 (stereo not shown) | -66.9 |
| O=C(NCCCN1CCOCC1)c1onc(CSc2ccccc2)c1C(=O)NCCCN1CCOCC1 | 4.97 |
| Cl.N=c1n(CCO)c2ccccc2n1Cc1ccccc1Cl | -20 |
| CCOC(=O)c1cnc2ccccc2c1Nc1ccc2c(c1)OCCO2 | -12.3 |
| Cc1onc(-c2ccccc2Cl)c1C(=O)OCC(=O)N1CCN(c2ccccc2)CC1 | -16.1 |
| C=CCNC(=O)c1ccc(OC)cc1 | -12 |
| Cc1cc(C(=O)CSc2nc3ccccc3[nH]2)c(C)n1CC1CCCO1 (stereo not shown) | -12.5 |
| COc1cccc(CNC(=O)CCNC(=O)c2ccc(Br)o2)c1 | 11.2 |
| CC1CCN(C(=O)c2ccc(Br)c(S(=O)(=O)N3CCOCC3)c2)CC1 | -3.74 |
| CCN1CCN(C(c2ccccc2F)c2nnnn2Cc2ccc3c(c2)OCO3)CC1.Cl (stereo not shown) | -37.6 |
| CN(C)C(C)(C)C#CC(O)(c1ccccc1)c1ccccc1 | -26.6 |
| COc1ccc(CNC(C)Cc2cccs2)cc1 (stereo not shown) | -2.79 |
| COc1ccccc1-c1noc(CCC(=O)Nc2cc(C(F)(F)F)ccc2Cl)n1 | -3.68 |
| COc1cccc(OC)c1C(=O)Nc1ccc2c(c1)Cc1ccccc1-2 | 15.5 |
| COc1ccccc1C(=O)COC(=O)c1ccccc1OCC(=O)Nc1ccc(SC(F)F)cc1 | 12.6 |
| Cc1oc(-c2ccccc2F)nc1CN1CCC(C(=O)NCc2cccs2)CC1 | -63.7 |
| Cc1cccn2c(=O)c(/C=C(\C#N)C(=O)NCc3ccccc3)c(N3CCC(C(N)=O)CC3)nc12 | -29.1 |
| Cc1c(NC(=O)c2ccc([N+](=O)[O-])o2)cccc1-c1nc2ncccc2o1 | -11.8 |
| Cc1ccc(S(=O)(=O)N2CCCCC2)cc1C(=O)c1nccn1C | -2.56 |
| COc1ccc(NC(=O)CCN2CCCCCC2)cc1 | -12.3 |
| CC(=O)N[C@@H](C)c1nc2ccccc2n1CCCN1CCN(c2nc(-c3ccc(C)cc3)cs2)CC1 | -56.2 |
| Cc1cccn2c(=O)c3cc(C(=O)NC4CCCC4)c(=N)n(CCCN4CCOCC4)c3nc12 | -74.7 |
